About 14,000 (4.5%) of roughly 310,000 compounds showed an effect of 50% or more. Effects have a minus sign here. The entries come from a sample that favours strong results as a whole.
These compounds were tested against human ether-à-go-go-related gene (hERG) potassium channel (human, UniProt Q12809) (assay: primary screen, population patch clamp on CHO cells stably expressing hERG; higher = less effect of the substance).
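Also: peak tail current of the secondary pulse compared with the same well before compound.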

human ether-à-go-go-related gene (hERG) potassium channel, sequence (Q12809 whole entry, looked up): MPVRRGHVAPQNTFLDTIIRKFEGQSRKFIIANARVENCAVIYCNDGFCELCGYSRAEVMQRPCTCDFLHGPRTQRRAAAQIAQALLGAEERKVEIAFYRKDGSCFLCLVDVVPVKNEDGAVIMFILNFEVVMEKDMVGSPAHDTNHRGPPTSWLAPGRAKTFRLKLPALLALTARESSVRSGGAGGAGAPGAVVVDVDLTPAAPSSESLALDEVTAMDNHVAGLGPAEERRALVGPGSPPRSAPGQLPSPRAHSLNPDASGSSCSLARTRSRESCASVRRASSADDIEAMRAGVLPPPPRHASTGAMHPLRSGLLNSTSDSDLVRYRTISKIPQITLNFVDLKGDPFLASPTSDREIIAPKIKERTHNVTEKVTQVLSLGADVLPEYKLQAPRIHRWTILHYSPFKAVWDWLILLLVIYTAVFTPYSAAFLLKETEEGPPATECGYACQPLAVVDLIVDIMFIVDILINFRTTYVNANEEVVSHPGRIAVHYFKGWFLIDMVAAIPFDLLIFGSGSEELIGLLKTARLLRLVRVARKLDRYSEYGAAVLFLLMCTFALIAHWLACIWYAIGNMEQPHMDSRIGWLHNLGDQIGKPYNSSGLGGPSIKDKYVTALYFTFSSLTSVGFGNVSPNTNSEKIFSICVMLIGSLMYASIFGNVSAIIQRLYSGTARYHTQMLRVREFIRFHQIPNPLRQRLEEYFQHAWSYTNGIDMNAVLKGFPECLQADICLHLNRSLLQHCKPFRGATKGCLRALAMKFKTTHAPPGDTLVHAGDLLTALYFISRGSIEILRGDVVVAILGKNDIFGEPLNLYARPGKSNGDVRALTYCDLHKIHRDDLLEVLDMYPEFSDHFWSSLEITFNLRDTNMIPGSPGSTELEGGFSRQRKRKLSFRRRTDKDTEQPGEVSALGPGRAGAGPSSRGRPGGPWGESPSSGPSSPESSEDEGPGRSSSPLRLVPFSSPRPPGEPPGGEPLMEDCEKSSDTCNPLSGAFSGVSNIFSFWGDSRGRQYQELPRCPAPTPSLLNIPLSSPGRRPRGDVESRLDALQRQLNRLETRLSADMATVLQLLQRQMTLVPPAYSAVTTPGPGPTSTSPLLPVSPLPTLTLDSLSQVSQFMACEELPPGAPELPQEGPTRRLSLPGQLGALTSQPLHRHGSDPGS

Compound	hERG current change (%, negative = inhibition) at 10uM [%]
COc1ccc(Cc2nc3c4c(ncn3n2)Oc2c(ccc3ccccc23)C4c2ccc(OC)c(OC)c2)cc1 (stereo not drawn)	14.7
CCN(c1ccc(F)cc1)S(=O)(=O)c1cccc2nsnc12	2.4
Cn1nnnc1SC1CC(=O)N(c2ccccc2)C1=O (stereo not drawn)	2.48
CNC(=S)N1CCN(c2ccc(Cl)c(Cl)c2)CC1	-6.17
COC(=O)Cc1ccc(NC(=S)NCc2ccccc2)cc1	0.941
CCC1CCCCN1C(=O)Nc1cccc(NC(=O)N2CCCCC2CC)c1 (stereo not drawn)	9.57
Cc1ccc(C(=O)/C=C/NCc2ccc(F)cc2)cc1	-9.71
CCN1CCN(CCC(=O)Nc2ccc(Br)c(C)c2)CC1.Cl	-30.8
Cc1cccn2c(=O)c3cc(C(=O)NC(C)C)c(=N)n(Cc4ccncc4)c3nc12	-72.4
COc1ccc(CN2CCN(CCCc3ccccc3)C(CCO)C2)cc1OC (stereo not drawn)	-72.8
O=C(COC(=O)c1ccc(O)cc1)Nc1cc(C(F)(F)F)ccc1N1CCOCC1	-25
CC(C)CN1CCN(Cc2cccc3nccnc23)CC1CCO (stereo not drawn)	-8.4
N=c1c2c3c(sc2ncn1Nc1ccccc1)CCC3	-29.6
COc1ccc(C)cc1S(=O)(=O)N(CC(=O)N1CCCC1)c1ccc(C)cc1	-53
Cc1ccc(C(=O)C[n+]2cc(-c3ccccc3)n3c2CCCCC3)cc1.[Br-]	-11.3
COC(=O)c1ccc(N2CCc3ccccc32)c([N+](=O)[O-])c1	10.5
Nc1c2c(nc3ccn(Cc4ccccc4)c(=O)c13)CCC2	-66
CCOc1ccc(S(=O)(=O)N(CC)CC(=O)NCc2cccnc2)cc1	-38
O=C(CCC1CCN(Cc2ccccc2O)CC1)NC1CC1	-23.7

Compound	hERG current change (%, negative = inhibition) at 10uM [%]
CC1CCN(c2nc3c(c(=O)n(C)c(=O)n3C)n2Cc2ccccc2)CC1	-50
O=C(COc1ncnc2ccccc12)N1CCN(S(=O)(=O)c2ccc(Cl)cc2)CC1	-9.26
CCN(CC(=O)Nc1cccc(S(=O)(=O)N2CCOCC2)c1)Cc1ccccc1	-4.27
CCC(=O)c1ccc(OCC(O)CN2CCN(c3ccc(F)cc3)CC2)cc1 (stereo not drawn)	-26.8
CCCOc1ccc(C(=O)N2CCCc3ccccc32)cc1	-26
CCN1CCN(CCCNC(=O)Cn2nc(C)n3nc(-c4ccccc4)cc3c2=O)CC1	-11.1
Cc1cc(C(=O)CN2C(=O)NC3(CCCC3)C2=O)c(C)n1-c1ccc2c(c1)OCO2	-28.5
Cc1ccc(S(=O)(=O)Nc2c(NC3CCCCC3)c3ccccc3oc2=O)cc1	-33.9
c1ccc2c3c([nH]c2c1)C(C1CCCCC1)N(Cc1ncc[nH]1)CC3 (stereo not drawn)	-39.5
Cc1nc2ccccc2c(=O)n1-c1ccc(Cl)cc1[N+](=O)[O-]	10.1
CCOC(=O)c1c(-c2ccccc2)csc1NC(=O)/C(C#N)=C/c1ccc(O)c(OC)c1	-7.1
COc1ccc(N(CC(=O)Nc2ccc(C(N)=O)cc2)S(=O)(=O)c2ccc(C)c([N+](=O)[O-])c2)cc1	24
CCn1cc(C(=O)O)c(=O)c2cnc(N3CCN(C(=S)Nc4ccc(F)cc4)CC3)nc21	13.3
Cc1ccc(OCCCn2ccnc2)c([N+](=O)[O-])c1	-34.4
COc1ccc(C2CC3(CC(C)(C)NC(SC)=N3)Oc3cc(O)cc(C)c32)cc1.I (stereo not drawn)	-74.3
CN(C)CCCNC(=O)/C(=C/c1ccc(-c2ccc([N+](=O)[O-])cc2)o1)NC(=O)c1ccccc1	-73.6
Cc1ccc(C(=O)NC(C)c2ccccc2)cc1Br (stereo not drawn)	-11.8
Cc1ncc(CN2CCCC(CCC(=O)NCc3ccccc3F)C2)s1 (stereo not drawn)	17.8
O=C(c1ccc(Cl)c([N+](=O)[O-])c1)N1CCN(Cc2ccc3c(c2)OCO3)CC1	-26.7

Compound	hERG current change (%, negative = inhibition) at 10uM [%]
COc1ccc(NC(=O)NCCCN2CCCC2=O)cc1	4.11
O=C(c1cc(=O)[nH]c2ccccc12)N1CCN(c2cccc(C(F)(F)F)c2)CC1	-27.1
CC1CCN(CCCCOc2cccc(C(C)C)c2)CC1.O=C(O)C(=O)O	-71.7
Cc1nnc(SCC2=C(C(=O)[O-])N3C(=O)C(NC(=O)Cc4ccccc4)C3SC2)s1.[Na+] (stereo not drawn)	9.74
CCC(=O)N(CC)c1nc(-c2ccc(OC)cc2)cs1	-5.81
Cc1nc(Nc2ccc3c(c2)OCCO3)c2c(C)c(C)sc2n1	-18.5
Cc1cc(NCCCn2ccnc2)n2nc(C)c(-c3ccc(Cl)cc3)c2n1	-71.8
CN(C)S(=O)(=O)c1ccc(N2CCCC2)c(C(=O)NNC(=O)c2ccc(F)cc2)c1	15.5
CCN(CC)C1=NC=CC(c2ccccc2)=CC1C (stereo not drawn)	-55.1
CC(=O)c1cccc(CN2CCC(n3nccc3NC(=O)CCc3ccccc3)CC2)c1	-25.1
CC(NC(=O)Cn1cc(C(=O)C2CC2)c2ccccc21)c1ccccc1 (stereo not drawn)	4.74
COc1ccc(C2(C(=O)NCCCN(C)C)CCOCC2)cc1	7.45
CCOCCCn1c(=N)c(S(=O)(=O)c2ccccc2)cc2c(=O)n3cc(C)ccc3nc21	-19.1
Clc1ccc(OCCCn2cncn2)cc1Cl	-12.2
COc1ccc(C/C(N)=N/OC(=O)C(c2ccccc2)c2ccccc2)cc1OC	-14.5
CCN(c1cccc(C)c1)S(=O)(=O)c1cnc[nH]1	9.23
Cc1sc2nc(SCc3ccccc3)n(Cc3ccco3)c(=O)c2c1C	-2.09
COc1ccc(CCN(C)CCC(=O)Nc2c(C)cc(C)cc2C)cc1OC	-58.8
[N-]=[N+]=CC(=O)CNC(=O)[C@@H](Cc1ccccc1)N1C(=O)c2ccccc2C1=O	6.66

Reference: publication PMC4336329 (PLoS ONE, 2015)
